High-throughput results from PubChem BioAssay.
Peg3 promoter: inhibitors of Peg3 promoter. HeLa PEG-Prom luciferase reporter, luminescence, overnight. inhibition, % at 20 µM. hit rate 1.7% among 360,000;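 active means inhibition of at least 50% at 20 µM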
TRPM1 prom inh: MITF TRPM1 promoter inhibition in SK-MEL-5 cells; SK-MEL-5 TRPM1 promoter luciferase, 24 h; inhibition, % at 12.5 µM; hit rate 0.83% among 330,000;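 active means mean inhibition across replicates of 60% or more, whatever share of single replicates reaches that level; inconclusive means some that reach 60%, reason not given; inactive means mean inhibition across replicates below 60%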
Shn3 3UTR inh: reduces Shn3 3'UTR luciferase signal in osteoblasts; inhibition, % at 12.5 µM; hit rate 0.52% among 360,000; Clone20 osteoblast Shn3 3'UTR firefly luciferase, 24 h;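 active means mean inhibition of at least 75% with every replicate also reaching 75%; inconclusive means mean inhibition at least 75% but some replicate below; inactive means mean inhibition below 75%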
PAX8 inh HTS: lowers PAX8-driven luciferase in RMG-I cells | RMG-I TPO-luciferase reporter, SteadyGlo, 24 h | inhibition, % at 12.6 µM | hit rate 1.2% among 360,000 | AID 652154;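 active means mean replicate inhibition at least 60% with every replicate also reaching 60%; inconclusive means only one of the two criteria is met; inactive means mean below 60% and not all replicates reaching 60%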;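 further: luciferase light reporting Pax8 driven TPO promoter activity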
EBV LMP1 NFkB: reduces LMP1-driven NF-kappaB luciferase signal; LMP1-induced NF-kappaB luciferase reporter cells, luminescence; inhibition, % at 12.5 µM; hit rate 0.69% among 350,000; AID 504558; in the data active means inhibition above about 41%; inconclusive means no clear call, values can overlap the other calls
HIF-2a inh: inhibitors of HIF-2a; inhibition, % at 18.8 µM; hit rate 0.72% among 360,000; AID 624352; 786-0 RCC cells HIF-2a reporter, luciferase luminescence, overnight;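 active means inhibition of the luminescence signal of 40% or more relative to plate controls, in a single-dose primary screen at 18.75 µM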
Large screens that a line does not name were inactive; ! = not confirmed by another sample. Hits are enriched below; roughly 2.8% of the tested compounds scored in any of these assays.

Cn1c(NC(=O)C[n+]2cc(-c3ccc(Cl)cc3)n3c2CCC3)cc(=O)n(C)c1=O	none
C[C@@H]1CCCCO[C@@H](CN(C)C(=O)Nc2cccc3ccccc23)[C@H](C)CN([C@H](C)CO)C(=O)c2cc(NC(=O)CCC(F)(F)F)ccc2O1	PAX8 inh HTS 67 (no result: Peg3 promoter, TRPM1 prom inh, Shn3 3UTR inh, EBV LMP1 NFkB, HIF-2a inh)
Cc1cccc(C#CC2=CC(=O)CC(C)(C)C2)c1	none (no result: TRPM1 prom inh)
O=C(O)c1ccc(C(=O)O)c(C(=O)c2ccc(NC(=O)c3ccccc3)cc2)c1	EBV LMP1 NFkB 60
C[C@@H]1CN([C@H](C)CO)S(=O)(=O)c2ccc(C#CC3CCCC3)cc2O[C@H]1CN(C)C(=O)Cc1ccccc1	PAX8 inh HTS 66.8! (no result: TRPM1 prom inh)
CCc1ccc(-c2nc(CN3CCC(C(=O)NCCN(CC)c4ccccc4)CC3)c(C)o2)cc1	Peg3 promoter 107.6, TRPM1 prom inh 66.5, PAX8 inh HTS inconclusive
CCSc1ccc2c(c1)N(CCCN1CCN(C)CC1)c1ccccc1S2	Peg3 promoter 57
O=C(C[C@@H]1CC[C@@H](NC(=O)c2cccnc2)[C@@H](CO)O1)NCc1ccc(Cl)c(Cl)c1	none (no result: Peg3 promoter, TRPM1 prom inh, Shn3 3UTR inh, EBV LMP1 NFkB, HIF-2a inh)
COc1cc2nc(N3CCN(C(=O)C4CCCO4)CC3)nc(N)c2cc1OC (stereo not given)	EBV LMP1 NFkB 79!
N#C[C@@H]1[C@H](c2ccccc2C2=CCCC2)[C@@H](CO)N1C(=O)Cc1ccncc1	none (no result: Peg3 promoter, TRPM1 prom inh, Shn3 3UTR inh, EBV LMP1 NFkB, HIF-2a inh)
COCCNC(=O)C[C@H]1CC[C@@H](NS(=O)(=O)c2ccc(C)cc2)[C@H](CO)O1	none (no result: Peg3 promoter, TRPM1 prom inh, Shn3 3UTR inh, EBV LMP1 NFkB, HIF-2a inh)
COc1ccc(C(Nc2ccccn2)c2oc(CO)cc(=O)c2O)cc1 (stereo not given)	EBV LMP1 NFkB 68
Cc1ccnc2c1ccc1cccnc12	TRPM1 prom inh 78.9, Shn3 3UTR inh 92.1, PAX8 inh HTS 79.8, EBV LMP1 NFkB 80.2
CC1CCCN(CCCNC(=O)c2cc3c(s2)-c2ccccc2OC3)C1 (stereo not given)	Peg3 promoter 75
O=C(Nc1ccccc1)c1ccc2c(c1)OCCO2	none (no result: PAX8 inh HTS)
CCOc1ccc(-n2c(-c3ccccc3)c[n+]3c2CCCCC3)cc1	TRPM1 prom inh 63.0, Shn3 3UTR inh inconclusive, PAX8 inh HTS 86.0
COc1ccc([C@H]2C[C@@H](O)[C@H](n3cc(COC(=O)c4ccccc4)nn3)CN2CC2CCCCC2)cc1	Peg3 promoter 52 (no result: TRPM1 prom inh)
COc1ccc2[nH]c(C)c(CCN(Cc3cccs3)C(=S)Nc3ccccc3)c2c1	none
Cc1ccc(S(=O)(=O)N2CC3(O)CN(C(=O)OC(C)C)N(C(=O)OC(C)C)CC3(OC(=O)NCC3CCCCC3)C2)cc1 (stereo not given)	none (no result: TRPM1 prom inh)
O=C(NC1CCCCC1)N1CCN(c2ccc([N+](=O)[O-])cc2)CC1	EBV LMP1 NFkB 75
C[C@H]1CN([C@@H](C)CO)C(=O)c2cccc(NC(=O)NC3CCCCC3)c2O[C@H]1CN(C)S(=O)(=O)c1ccc(Cl)cc1	PAX8 inh HTS 72.1 (no result: Peg3 promoter, TRPM1 prom inh, Shn3 3UTR inh, EBV LMP1 NFkB, HIF-2a inh)
CC1(C)CC(N=c2cc(-c3ccccc3)oc3ccc(Cl)cc23)CC(C)(C)N1	Peg3 promoter 108
CO[C@H]1CN(C)C(=O)c2ccc(NS(=O)(=O)c3cccc(F)c3)cc2OC[C@H](C)N(C(=O)Cc2cccnc2)C[C@H]1C	none (no result: Peg3 promoter, TRPM1 prom inh, Shn3 3UTR inh, EBV LMP1 NFkB, HIF-2a inh)
CCc1ccc(-c2nc(CN3CCC(C(=O)N4CCN(c5ccccc5)CC4)CC3)c(C)o2)cc1	Peg3 promoter 88.1 (no result: PAX8 inh HTS)
C[C@H](NC(=O)c1nc[nH]c1C(=O)N[C@@H](Cc1ccccc1)C(=O)OC(C)(C)C)c1ccccc1	none
O=S(=O)(N[C@H]1CC[C@@H](CCn2cc(-c3ccccn3)nn2)O[C@@H]1CO)c1cccc(F)c1	none (no result: Peg3 promoter, TRPM1 prom inh, Shn3 3UTR inh, EBV LMP1 NFkB, HIF-2a inh)
C[C@H]1CCCCO[C@H](CN(C)C(=O)c2ccncc2)[C@@H](C)CN([C@@H](C)CO)C(=O)c2cc(NC(=O)CCC(F)(F)F)ccc2O1	none (no result: Peg3 promoter, TRPM1 prom inh, Shn3 3UTR inh, EBV LMP1 NFkB, HIF-2a inh)
NC1=NC(=O)/C(=C/c2cccs2)S1	none (no result: PAX8 inh HTS)
Cc1ccc(NC(=O)c2ccc3c(c2)OCCO3)nc1	EBV LMP1 NFkB 50
C[C@@H](NC(=O)c1nc[nH]c1C(=O)N[C@@H](CCCCNC(=O)OC(C)(C)C)C(=O)OC(C)(C)C)c1ccccc1	none
